Results: PubChem BioAssay (NCI)
The panel holds about 83,000 compounds, 20% with a hit somewhere; the sample as a whole holds those more often.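 Results are percent growth after 48 hours of single-concentration exposure. 100 means growth as in untreated cells, lower positive values show inhibition; negative values down to -100 show cell death.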 Unmarked numbers belong to inactive results. Activity calls are given as the source filed them. How the source made its calls: active means growth percent below 10; inactive means the rest.

How the values were obtained:
Assay in all cases: NCI-60 one-dose screen, 48 h (100 = growth as untreated, 0 = no growth, -100 = all killed)
[1] = tested on: HT29 colon; settings: 10 µM unless noted
[2] = tested on: SNB-75 CNS; settings: 10 µM unless noted
[3] = tested on: SNB-19 CNS; settings: 10 µM unless noted
[4] = tested on: U251 CNS; settings: 10 µM unless noted
[5] = tested on: PC-3 prostate; settings: 10 µM unless noted
[6] = tested on: SK-MEL-5 melanoma; settings: 10 µM unless noted
[7] = tested on: UACC-62 melanoma; settings: 10 µM unless noted
[8] = tested on: LOX IMVI melanoma; settings: 10 µM unless noted
[9] = tested on: SK-MEL-28 melanoma; settings: 10 µM
[10] = tested on: SK-MEL-2 melanoma; settings: 10 µM unless noted

SMILES | growth [1] | growth [2] | growth [3] [%] | growth [4] | growth [5] | growth [6] | growth [7] | growth [8] | growth [9] | growth [10]
CC(=O)c1ccc(NC(=O)Nc2ccc(S(=O)(=O)Nc3ccc(Cl)nn3)cc2)cc1 | 111% | 86.4% | 95.8 | 103% | 104% | 100% | 92% | 99% | 107% | 108%
O=c1c(-c2nc3ccccc3[nH]2)cc2ccccc2n1Cc1cn(Cc2ccccc2Cl)nn1 | 0.454% (active) | -41.2% (active) | 54.8 | 37.9% | 36.6% | 0.0348% (active) | 22.1% | 12.8% | 1.94% (active) | 94.1%
O=C(NC1CCCCC1)C(c1cccs1)N(CCc1ccccc1)C(=O)c1ccco1 (stereo not given) | 69.6% | 91.2% | 96.4 | 96.9% | 92.9% | 97.5% | 90.3% | 94.7% | 105% | 84%
CCN(CC)CCCNc1ccnc2cc3ccccc3cc12 | 74.6% | 36.6% | 71.3 | 46.8% | 60.7% | 50.6% | 69.8% | 53.9% | 65.3% | 57%
COc1ccc(-c2cn3c(C(=O)Nc4ccccc4Cl)c(-c4ccccc4)c4c3n2CCCC4)cc1 | 26% | 108% | 96.6 | 77.4% | 72.8% | 84% | 93.2% | 66.1% | 91.6% | 104%
Cc1nc(Nc2cn[nH]c2C(=O)Nc2ccc(CN3CCN(C)CC3)cc2)c2ccsc2n1 | 66.1% | 37.7% | 107 | 92.8% | 69.8% | 90.3% | 93.9% | 72.8% | 107% | 111%
OC(CNC1CCCCC1)Cn1c2ccc(I)cc2c2cc(I)ccc21 (stereo not given) | 95.7% | 50.4% | 86 | 72.6% | 62.5% | 67.7% | 64.8% | 77.4% | 81.3% | 97%
Cc1ccc2cc3c(N)c4c(C)ccc(C)c4nc3nc2c1 | 4.73% (active) | 41.2% | 80.2 | -5.79% (active) | 63.9% | 11.8% | -73% (active) | -53.8% (active) | -80.6% (active) | -33.2% (active)
Cc1c(C(=O)OCCO)cc(-c2ccc(Cl)cc2)n1-c1ccc(Cl)cc1Cl | 74.6% | 82.3% | 90.6 | 77.7% | 70.4% | 67.1% | 54.5% | 65.1% | 70.8% | 95.9%
Nc1nonc1-n1nncc1-c1cccnc1 | 107% | 81.2% | 129 | 101% | 105% | 106% | 112% | 98.3% | 105% | 111%
O=c1oc2ccc(Br)cc2c(=O)n1-c1ccc(Br)cc1F | 34.8% | -42.4% (active) | 16.9 | -5.99% (active) | -4.81% (active) | -84.8% (active) | -40.7% (active) | 2.66% (active) | -22.6% (active) | -18% (active)
O=C(Nc1ccc(Cl)cc1F)c1cc(Br)ccc1O | 42.4% | -13.6% (active) | 20.4 | 1.1% (active) | -0.306% (active) | -87.2% (active) | -21.8% (active) | 16.1% | 13.2% | -16.3% (active)
Cc1cc2c(c(C)c1Cl)C(=O)/C(=C/c1cccc([N+](=O)[O-])c1)O2 | 95.4% | 102% | 96.8 | 93% | 100% | 96.6% | 82% | 102% | 102% | 97.7%
O=C(Nc1ccc(Br)cc1F)c1cc(I)ccc1O | 92.4% | -9.93% (active) | 13.3 | 3.12% (active) | 7.07% (active) | -68.4% (active) | 3.48% (active) | 13.7% | 19.1% | -26.7% (active)
